Measured values published in PubChem BioAssay.
Calls of active or inactive are those of the source.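 How the source made its calls, unless noted: active means inhibition above 20% together with a positive visual image hit; inconclusive means visual image hit but inhibition not above 20%; inactive means no visual image hit.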

Assays:
[1] = inhibitors of TNFa-induced NFkB p65 translocation, primary screen, imaging, HUVEC, MLSMR starter and 10KST1 sets (AID 438); conditions: HUVEC TNFa-induced p65 nuclear translocation; cell count: measured here: nuclei count (cytotoxicity indicator), at 2.08 µM; inhibition: at 2 µM, stronger effect = higher value, 0% TNFa-plus-vehicle, 100% no-TNFa wells;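 further: compound added about 3h40 before a 20 min TNFalpha stimulation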;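 on inhibition: signal is the nuclear over cytoplasmic p65 intensity ratio per well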
[2] = inhibitors of mutant huntingtin aggregation, primary screen, imaging, exon1htt(103Q)mCFP cells, high-content imaging (AID 483;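 active means visual image review flags a hit and inhibition of aggregation exceeds 20%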;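 further: compound exposure lasted 3 days before fixation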;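 on nuclei count: percent of the per-plate median nuclei count of sample wells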); conditions: exon1htt(103Q)mCFP cell line, aggregate imaging, at 2 µM; inhibition of aggregation: stronger effect = higher value; nuclei count: measured here: cell count, toxicity
[3] = inhibitors of E-selectin induction by TNFa, primary screen, imaging, HUVEC, immunofluorescence, MLSMR starter and 10KST1 sets (AID 487;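 active means visually confirmed hit in the image check and inhibition above 20%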;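 on inhibition: signal is fraction of cell area covered by stained E-selectin grains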;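 on nuclei count: 100% = median nuclei count of all wells on the same plate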); conditions: HUVEC TNFalpha-induced E-selectin immunofluorescence imaging, at 2 µM; inhibition: stronger effect = higher value; nuclei count: measured here: cell number, toxicity
[4] = target: Voltage-gated potassium channel subunit beta-2 (Rattus norvegicus) (UniProt P62483); assay: KvBeta enzyme negative modulators, primary screen, biochemical, NADPH fluorescence (AID 622;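 active means fluorescence slope higher than the sample average by over 3 SD, cut at about -0.22 in these data, passing the limit was not always enough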;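 further: slope of raw intensity against log time taken from 70 to 1610 s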); conditions: recombinant KvBeta, 4-cyanobenzaldehyde reduction, at 10 µM, stronger effect = higher value
[5] = target: Voltage-gated potassium channel subunit beta-2 (Rattus norvegicus) (UniProt P62483); assay: KvBeta positive modulators, primary screen, biochemical, NADPH fluorescence (AID 623;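 active means NADPH fluorescence slope more negative than the mean of all samples by about 3 SD, 99.7% confidence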;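 further: fluorescence intensity change per second fitted from 20 to 320 s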); conditions: Recombinant KvBeta, NADPH fluorescence decrease slope, 10 min; at 10 µM; stronger effect = lower value
[6] = target: Alpha-2C adrenergic receptor (Homo sapiens) (UniProt P18825); assay: modulators of alpha2C/GIRK thallium flux, primary screen, cell-based, HEK293 alpha2C/GIRK1/2 (AID 624;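 active means fluorescence slope after compound addition differing from the mean of all screened samples at 99.7% confidence, in either direction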;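 further: slope of fluorescence ratio to pre-addition baseline per second over 15 to 24 s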); conditions: thallium flux BTC fluorescence, at 10 µM, actives lie on both sides
[7] = inhibitors of Sendai virus-induced IRF3 signaling, primary screen, TLR/RLR signaling modifier project, cell-based, Sendai virus stimulus, luciferase, 10K MLSCN set (AID 602276;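 active means inhibition at or above 50% at 10 µM; inactive means inhibition below 50%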;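 further: firefly luciferase from ISG56 promoter only with Renilla not read in this screen; 0% = Sendai virus plus DMSO and 100% = medium plus DMSO without virus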); conditions: HEK293 RL24 IRF3 luciferase reporter, at 10 µM, stronger effect = higher value
[8] = inhibitors of poly I:C-induced TLR3 signaling, primary screen, cell-based, poly I:C stimulus, luciferase, 10K MLSCN set (AID 602277;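 active means inhibition of the reporter signal at or above 50%; inactive means inhibition below 50%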); conditions: HEK293-TLR3 RL24 IRF3 luciferase reporter, at 10 µM, stronger effect = higher value

Sequence of Voltage-gated potassium channel subunit beta-2 (Rattus norvegicus) (P62483 whole entry, looked up): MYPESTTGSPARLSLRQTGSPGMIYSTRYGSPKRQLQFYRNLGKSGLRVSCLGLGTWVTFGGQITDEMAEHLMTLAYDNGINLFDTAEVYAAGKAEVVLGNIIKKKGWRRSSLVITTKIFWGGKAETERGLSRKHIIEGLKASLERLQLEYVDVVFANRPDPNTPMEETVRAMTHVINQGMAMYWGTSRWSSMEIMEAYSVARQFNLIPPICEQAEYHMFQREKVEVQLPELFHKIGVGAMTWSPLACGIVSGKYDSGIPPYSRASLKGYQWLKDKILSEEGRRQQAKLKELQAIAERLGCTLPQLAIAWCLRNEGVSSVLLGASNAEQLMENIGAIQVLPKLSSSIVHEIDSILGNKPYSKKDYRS
Sequence of Alpha-2C adrenergic receptor (Homo sapiens) (P18825 whole entry, looked up): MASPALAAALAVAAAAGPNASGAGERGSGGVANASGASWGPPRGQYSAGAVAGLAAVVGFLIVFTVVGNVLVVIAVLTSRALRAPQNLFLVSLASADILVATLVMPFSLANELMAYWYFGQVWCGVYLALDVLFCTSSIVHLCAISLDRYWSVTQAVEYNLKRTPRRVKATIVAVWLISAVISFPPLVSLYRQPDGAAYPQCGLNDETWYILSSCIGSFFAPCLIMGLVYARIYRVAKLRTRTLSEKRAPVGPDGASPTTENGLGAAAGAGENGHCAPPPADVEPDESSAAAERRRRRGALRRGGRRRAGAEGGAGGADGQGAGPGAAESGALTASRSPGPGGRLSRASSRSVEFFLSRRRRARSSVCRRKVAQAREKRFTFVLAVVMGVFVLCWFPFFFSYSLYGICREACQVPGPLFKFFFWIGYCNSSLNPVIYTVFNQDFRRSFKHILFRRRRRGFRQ

Row | SMILES | cell count [1] | inhibition [1] | inhibition of aggregation [2] | nuclei count [2] | inhibition [3] | nuclei count [3] | fluorescence slope [4] | NADPH fluorescence slope [5] | slope [6] | inhibition [7] | inhibition [8]
1 | CCOc1ccc(-c2nnc(SCC(=O)N3CCN(c4ccccc4)CC3)o2)cc1 | 672 | -8.6% (inactive) | 8.1% (inactive) | 101% | -59.7% (inactive) | 109% | -0.559 (inactive) | 2.1e-05 (inactive) | 0.0058 (inactive) | 2.37% (inactive) | 14.8% (inactive)
2 | O=C(NCc1ccco1)c1cccn2c(=O)c3sccc3nc12 | 452 | -1.9% (inactive) | -0.8% (inactive) | 96% | 19.6% (inactive) | 101% | -0.112 (inactive) | -7.3e-06 (inactive) | 0.00303 (inactive) | -2.36% (inactive) | -2.82% (inactive)
3 | COCCn1c(SCc2csc(-c3ccccc3)n2)nc2ccccc21 | 639 | 7.2% (inactive) | -4% (inactive) | 97.2% | -24.6% (inactive) | 96.8% | -0.456 (inactive) | 7.6e-05 (inactive) | 0.00574 (inactive) | 1.52% (inactive) | -1.01% (inactive)
4 | Cc1cc(Cl)ccc1OCCCC(=O)NO | 375 | 0.8% (inactive) | -15% (inactive) | 65.5% | -31.4% (inactive) | 108% | -0.31 (inactive) | -1.1e-05 (inactive) | 0.00525 (inactive) | 9.52% (inactive) | -4.29% (inactive)
5 | CCn1c(=O)c(=O)[nH]c2cc(C(=O)N3CCN(c4ccccc4F)CC3)ccc21 | 688 | -6.1% (inactive) | -40.8% (inactive) | 81.5% | -16.5% (inactive) | 110% | -0.594 (inactive) | -3e-05 (inactive) | 0.0083 (inactive) | 5.11% (inactive) | 6.91% (inactive)
6 | CC1(CC(=O)O)C(=O)N=C2C=CC=CN21 (stereo not drawn) | 489 | -10.7% (inactive) | 17.4% (inactive) | 77.5% | 12.8% (inactive) | 97.8% | -0.318 (inactive) | 2.3e-05 (inactive) | 0.0089 (inactive) | 19.8% (inactive) | 22.1% (inactive)
7 | COC(=O)n1c(=S)oc2cc(Cl)ccc21 | 673 | 8.2% (inactive) | -25.1% (inactive) | 106% | 16.4% (inactive) | 93% | -0.638 (inactive) | 1.8e-05 (inactive) | 0.0107 (inactive) | 16.6% (inactive) | 31.1% (inactive)
8 | Cn1c(=O)c2c(nc(CN3CCCCC3)n2CCCc2ccccc2)n(C)c1=O | 431 | 10.1% (inactive) | -30.7% (inactive) | 102% | 38.4% (inactive) | 102% | -0.46 (inactive) | -9.8e-06 (inactive) | 0.00664 (inactive) | 15.4% (inactive) | 44.7% (inactive)
9 | COc1cc(C2c3c(oc4c(C)cc(C)cc4c3=O)C(=O)N2Cc2cccnc2)ccc1O (stereo not drawn) | 627 | -2.7% (inactive) | 0.2% (inactive) | 107% | 12.8% (inactive) | 99.8% | -0.476 (inactive) | -3.3e-05 (inactive) | 0.00579 (inactive) | 16.4% (inactive) | 21.2% (inactive)
10 | CCS(=O)(=O)N1CCCC(C(=O)NCc2cccc(OC)c2)C1 (stereo not drawn) | 722 | -5.5% (inactive) | -59.8% (inactive) | 105% | -66.4% (inactive) | 116% | -0.617 (inactive) | -1.9e-05 (inactive) | 0.00403 (inactive) | -3.96% (inactive) | 3.19% (inactive)
11 | CC(C)N1C(=O)C2C(C(=O)NC3CCCCC3)C3C=CC2(O3)C1C(=O)NC1CCCC1 (stereo not drawn) | 371 | 4.3% (inactive) | 23% (inactive) | 101% | -58.1% (inactive) | 101% | -0.366 (inactive) | 3.1e-05 (inactive) | 0.00675 (inactive) | 8.4% (inactive) | 18.1% (inactive)
12 | COc1ccccc1-c1nnc(NC(=O)c2ccc(S(=O)(=O)N(C)Cc3ccccc3)cc2)o1 | 391 | 6.1% (inactive) | 9.9% (inactive) | 92.8% | -6.7% (inactive) | 99.4% | -0.478 (inactive) | -1.3e-05 (inactive) | 0.00777 (inactive) | 14.7% (inactive) | 25.7% (inactive)
13 | Cc1cc(C)c2c(=O)n(CC(=O)N3CCC(Cc4ccccc4)CC3)sc2n1 | 611 | 16.6% (inactive) | 3% (inactive) | 104% | -6.1% (inactive) | 121% | -0.559 (inactive) | -6.7e-06 (inactive) | 0.00614 (inactive) | 20.7% (inactive) | 46.2% (inactive)
14 | CCn1c(SCC(=O)Nc2ccc3c(c2)OCO3)nnc1-c1ccccc1O | 468 | -6.3% (inactive) | 2% (inactive) | 113% | -143% (inactive) | 151% | -0.5 (inactive) | -5.6e-05 (inactive) | 0.0056 (inactive) | 11.9% (inactive) | 0.128% (inactive)
15 | CCOC(=O)N1CCC(c2cc(=O)n3[nH]c(C)c(-c4ccc(F)cc4)c3n2)CC1 | 743 | -13.4% (inactive) | -25.8% (inactive) | 120% | -82.2% (inactive) | 119% | -0.589 (inactive) | 1.5e-07 (inactive) | 0.00863 (inactive) | 11.5% (inactive) | 31% (inactive)
16 | COc1cc(OC)c(NC(=O)c2ccco2)cc1Cl | 363 | 2.2% (inactive) | 12.2% (inactive) | 110% | -1.1% (inactive) | 106% | -0.407 (inactive) | -4.6e-05 (inactive) | 0.00173 (inactive) | 21.8% (inactive) | 35% (inactive)
17 | CC(NC(=O)COc1ccc(Br)cc1)C(=O)O (stereo not drawn) | 434 | 6% (inactive) | 4.7% (inactive) | 100% | -149% (inactive) | 136% | -0.439 (inactive) | -1.3e-05 (inactive) | 0.00364 (inactive) | 10.1% (inactive) | 24.7% (inactive)
18 | CCN(CC)CCCNc1oc(-c2cccc(Cl)c2)nc1C#N | 729 | -11.9% (inactive) | -13.5% (inactive) | 98.2% | -37.9% (inactive) | 112% | -0.0368 (active) | -1.1e-05 (inactive) | 0.00338 (inactive) | 8.46% (inactive) | 27.9% (inactive)
19 | CCN(CC)c1nc(N(CC)CC)[nH]c(=O)n1 | 477 | -6.5% (inactive) | 15.2% (inactive) | 92.1% | -0.4% (inactive) | 59.6% | -0.512 (inactive) | -3.2e-05 (inactive) | 0.00579 (inactive) | 3.82% (inactive) | -16% (inactive)
20 | Cc1nnc(N2C(=O)c3oc4ccccc4c(=O)c3C2c2ccco2)s1 (stereo not drawn) | 804 | -5.5% (inactive) | 8.3% (inactive) | 98.1% | -28.9% (inactive) | 124% | -0.579 (inactive) | -2.5e-05 (inactive) | 0.00589 (inactive) | 12.3% (inactive) | 13.8% (inactive)
21 | O=C(NC1CCN(Cc2ccccc2)CC1)C1CCN(S(=O)(=O)c2cccc3cccnc23)CC1 | 526 | -11.6% (inactive) | 7.8% (inactive) | 83.4% | -4.4% (inactive) | 99.2% | -0.561 (inactive) | 7.4e-08 (inactive) | 0.00666 (inactive) | -12.5% (inactive) | 8.2% (inactive)
22 | CCC1CCCCN1CCCNC(=O)CC1Oc2ccc(C)cc2NC1=O (stereo not drawn) | 810 | -1.8% (inactive) | 13.7% (inactive) | 105% | -71% (inactive) | 107% | -0.499 (inactive) | -3.5e-05 (inactive) | 0.00565 (inactive) | 5.08% (inactive) | 29.6% (inactive)
23 | CCCCOn1c(C)c(C(=O)OCC)c2c3nonc3ccc21 | 596 | -27.1% (inactive) | -30.2% (inactive) | 116% | -12.4% (inactive) | 101% | -0.458 (inactive) | 6.8e-06 (inactive) | 0.00452 (inactive) | -10.2% (inactive) | -12.6% (inactive)
24 | CCOC(=O)C1CCN(c2c(N(C)Cc3ccco3)c(=O)c2=O)CC1 | 789 | 0.9% (inactive) | 3.8% (inactive) | 103% | -33.1% (inactive) | 114% | -0.576 (inactive) | -2.6e-05 (inactive) | 0.00601 (inactive) | 5.07% (inactive) | 22.7% (inactive)
25 | COC(=O)c1ccccc1NC(=O)COc1ccc(S(=O)(=O)N2CCCC2)cc1C | 618 | 7% (inactive) | 10.3% (inactive) | 88.3% | 44.3% (inactive) | 98.4% | -0.405 (inactive) | 4.1e-06 (inactive) | 0.00334 (inactive) | 16.3% (inactive) | 6.91% (inactive)
26 | c1ccc(-n2ncc3c(NC4CCCCCC4)ncnc32)cc1 | 691 | -0.3% (inactive) | 3.1% (inactive) | 115% | -56.3% (inactive) | 122% | -0.547 (inactive) | -1.1e-06 (inactive) | 0.007 (inactive) | -49.7% (inactive) | -136% (inactive)
27 | CCc1noc(C)c1C(=O)NCCc1ccc(OC)c(OC)c1 | 395 | 3.7% (inactive) | -16.2% (inactive) | 121% | 11.4% (inactive) | 96.9% | -0.468 (inactive) | -4.2e-06 (inactive) | 0.00531 (inactive) | 14.3% (inactive) | 19.8% (inactive)
28 | COc1cccc(Oc2cn[nH]c2-c2ccc(O)cc2O)c1 | 361 | 10.2% (inactive) | -13.9% (inactive) | 103% | -104% (inactive) | 101% | -0.453 (inactive) | 4.8e-05 (inactive) | 0.0038 (inactive) | -4.4% (inactive) | 12.8% (inactive)
